Test results as given in PMC5540273 (PLoS ONE, 2017).

What follows are compounds tested on EGFR. Conditions: concentration: 1 μM, replicates: in singlicate; n = 1.
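Note: KINOMEscan kinase panel screen.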

Point of comparison: `Cl.O=S(=O)(c1cccc(F)c1)c1ccc(Nc2ncnc3cc(Br)sc23)cc1Cl` [GSK306886], “%Inh” value 99.2%. Against it:
- Cn1cc(-c2ccc3c(c2)CCN3C(=O)Cc2cccc(C(F)(F)F)c2)c2c(N)ncnc21 [GSK2606414] — lower, 20%
- CNc1nccc(-c2c(-c3ccc(F)cc3)ncn2CCCN2CCOCC2)n1 [SB-222516] — lower, 10%
- CN1CCC(n2cnc(-c3ccc(F)cc3)c2-c2ccnc(NC3CCNCC3)n2)CC1 [SB-229482] — lower, 17%
- Clc1cc(Nc2ncnc3cc[nH]c23)ccc1OCc1ccccn1 — higher, 99.9%
- COc1cc2ncnc(Nc3ccc(OCc4ccccc4Br)c(Cl)c3)c2cc1OC.Cl [GI261590] — higher, 99.9%
- Cc1ccc(C)c(NC(=O)NCCNc2ccnc(Nc3ccc(F)cc3)n2)c1 [GSK1379878] — lower, 10%
- CCc1nc(-c2cccc(C)c2)c(-c2ccnc(NC(=O)c3ccccc3)c2)s1 — lower, 24%
- FC(F)(F)c1ccc(-c2nn3ncccc3c2-c2ccnc(Nc3cccc(C(F)(F)F)c3)n2)cc1 [GW828205] — lower, 11%
- Cl.c1ccc(Cn2ccc3cc(Nc4ncnc5ccccc45)ccc32)cc1 [GW275568] — higher, 100%
- C[C@@H]1CCN(C(=O)CO)C[C@@H]1N(C)c1ncnc2[nH]ccc12 — lower, 1%
- O=C(NCCCN1CCCC1=O)c1cnc(NCc2cc(Cl)ccc2Cl)nc1NC1CCNCC1 — lower, 20%
- CSc1nn2c(=O)cc(N3CCOCC3)nc2n1Cc1cccc(Cl)c1Cl [GSK2347225] — lower, 39%
- COc1ccc(Nc2nccc(N3CCC(NC(=O)c4cccc(NC(C)=O)c4)C3)n2)cc1 (stereo not shown) [GSK1379732] — lower, 16%
- Fc1cccc(COc2ccc(Nc3ncnc4sc(-c5ccc[nH]5)cc34)cc2Cl)c1 [GW707818] — higher, 100%
- O=C(Nc1ccccc1)Nc1ccc(Oc2ccc3nccn3n2)cc1 — lower, 23%
- CN1c2ccc(-c3ccc(C(=O)NCCO)cc3)cc2-c2[nH]ncc2S1(=O)=O — lower, 0%
- FC(F)(F)c1ccc(-c2cc(-c3c[nH]nc3-c3ccccn3)ccn2)cc1 [GW599550] — lower, 18%
- Nc1nccc2scc(-c3ccc4c(c3)CCN4C(=O)Cc3cc(F)ccc3F)c12 [GSK2587663] — lower, 21%
- Cn1ccc2ncnc(Nc3ccc(Oc4cccc(Cl)c4)c(Cl)c3)c21 — higher, 100%
- CS(=O)(=O)CCNCc1nc(-c2ccc3ncnc(Nc4ccc(OCc5cccc(F)c5)c(Cl)c4)c3c2)cs1.Cl [GW583340] — higher, 99.9%
- CCCc1ccc(S(=O)(=O)NC2CCN(c3ccnc(Nc4ccc(OC)cc4)n3)C2)cc1 (stereo not shown) [GSK1379737] — lower, 32%
